Results on 7 compounds are retold here after PubChem BioAssay (NCATS).

Test [1] concerns the target Calcium and integrin-binding protein 1 (Homo sapiens) (UniProt Q99828). Nature of the test: Primary qHTS for Identification of Calcium Integrin Binding Protein 1 (CIB1) Competitor (AID 1508620).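 Note: GST tagged CIB1 binding a fluorescein labelled alphaIIb integrin peptide tracer; top concentration of the series differs between compounds.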 The settings on record: CIB1-GST / FITC-alphaIIb peptide fluorescence polarization; series mostly up to 114 µM. The gist of the method: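 CIB1-GST (1 uM final) and compound incubated 15 min at room temperature before adding FITC-alphaIIb peptide tracer (100 nM final). Competition for binding read by fluorescence polarization (ex 480, em 540) after another 15 min at room temperature.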

The nature of test [2]: Primary qHTS for small molecule stabilizers of the endoplasmic reticulum resident proteome: Secreted ER Calcium Modulated Protein (SERCaMP) assay (AID 1508630). Conditions: SH-SY5Y GLuc-SERCaMP (Gaussia luciferase released on ER calcium loss) secretion, thapsigargin, luminescence; series mostly up to 38.4 µM. The gist of the method:
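The SH-SY5Y reporter protocol was run at 3 concentrations up to 38.3 uM (primary) or 11 concentrations (follow-up): 16 h compound, 100 nM thapsigargin for 4 h, then extracellular luciferase luminescence.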

Inconclusive results are not listed. The source made the active and inactive calls. Calls come from the whole dose curve; as a rule, active = well fitted curve in the direction sought with a large enough effect; inconclusive = small, poorly fitted or top-dose-only effect, or another doubt; inactive = no such curve, though single readings can be large; an effect the other way counts as inactive or inconclusive.

Chain of Calcium and integrin-binding protein 1 (Homo sapiens) (Q99828 whole entry, looked up): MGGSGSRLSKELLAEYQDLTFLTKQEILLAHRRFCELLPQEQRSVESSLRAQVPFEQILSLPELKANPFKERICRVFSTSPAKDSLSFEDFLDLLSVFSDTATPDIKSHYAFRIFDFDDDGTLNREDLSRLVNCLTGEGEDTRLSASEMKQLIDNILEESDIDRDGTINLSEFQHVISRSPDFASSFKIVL

Consider `CCOc1ccc(CCNC(=O)c2cc3ncccc3n2Cc2cccc(C)n2)cc1OCC`, for which the outcome in test [1] was inactive.

Consider `O=C(O)[C@@H]1Cc2[nH]cnc2C(c2cccnc2)N1` (some centres not stated), for which the result in test [2] was inactive. As for `N#Cc1c(-c2ccc([N+](=O)[O-])o2)no[n+]1[O-]`, the outcome in test [1] was inactive. On the same count and under the same terms, the result for `O=S(=O)(Nc1ccccc1)c1ccc(NCc2ccc(Br)cc2O)cc1` reads “inactive”; that for `COc1cccc(CNc2ccc(S(=O)(=O)Nc3nc(C)c(C)s3)cc2)c1O`, “inactive”. Consider `CCCOC(=O)c1cc2c(cn1)[nH]c1ccccc12`, for which, in test [2], the outcome was inactive. Consider `CCOc1ccc(CCNC(=O)c2ccc(C(=O)c3ccccc3)cc2)cc1OCC`, for which the outcome in test [1] was inactive.
